Reference: publication PMC12214610

What follows are substances tested against Heat shock cognate 71 kDa protein (UniProt P11142).
Chain of Heat shock cognate 71 kDa protein (P11142 whole entry): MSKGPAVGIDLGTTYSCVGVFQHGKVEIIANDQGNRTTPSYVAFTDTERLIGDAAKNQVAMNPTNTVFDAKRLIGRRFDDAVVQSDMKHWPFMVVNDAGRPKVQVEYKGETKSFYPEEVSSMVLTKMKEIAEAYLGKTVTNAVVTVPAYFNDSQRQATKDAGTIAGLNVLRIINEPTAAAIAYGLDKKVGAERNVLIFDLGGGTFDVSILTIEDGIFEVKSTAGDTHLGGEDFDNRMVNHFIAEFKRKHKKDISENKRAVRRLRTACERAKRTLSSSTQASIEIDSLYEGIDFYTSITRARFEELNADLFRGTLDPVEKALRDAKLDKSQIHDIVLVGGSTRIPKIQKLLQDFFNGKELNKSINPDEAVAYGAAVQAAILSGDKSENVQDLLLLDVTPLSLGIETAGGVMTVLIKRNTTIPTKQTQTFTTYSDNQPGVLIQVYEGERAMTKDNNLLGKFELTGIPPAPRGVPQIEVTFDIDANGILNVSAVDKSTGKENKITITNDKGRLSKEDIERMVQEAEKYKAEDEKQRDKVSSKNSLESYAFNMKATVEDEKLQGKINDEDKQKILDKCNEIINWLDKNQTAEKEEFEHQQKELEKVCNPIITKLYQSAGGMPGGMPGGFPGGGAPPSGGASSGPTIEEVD

Chain of Glyceraldehyde-3-phosphate dehydrogenase, P04406 (P04406 whole entry): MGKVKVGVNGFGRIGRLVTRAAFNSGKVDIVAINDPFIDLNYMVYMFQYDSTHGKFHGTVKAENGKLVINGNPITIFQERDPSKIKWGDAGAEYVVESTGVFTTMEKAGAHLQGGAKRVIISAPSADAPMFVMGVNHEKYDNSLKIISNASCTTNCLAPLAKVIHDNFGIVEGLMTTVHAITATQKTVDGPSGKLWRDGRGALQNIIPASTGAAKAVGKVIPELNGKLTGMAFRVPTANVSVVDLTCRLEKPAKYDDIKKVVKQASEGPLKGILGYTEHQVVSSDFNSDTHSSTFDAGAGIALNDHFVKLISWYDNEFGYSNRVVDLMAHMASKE

Listed as a hit, yes:
Heat shock 70 kDa protein 4L, O95757
Thioredoxin, P10599
Glyceraldehyde-3-phosphate dehydrogenase, P04406
